KB-3-1 tox = kills parental KB-3-1 adenocarcinoma cells; 400,000 compounds, 1.4% hits; Potency, µM (titrated, usually from 46.1 µM), usual class: cytotoxic; KB-3-1 viability, CellTiter-Glo ATP luminescence, 72 h; further: on the % scale 0 is the no-effect control and ±100 the full control effect; nearly all actives have a fitted effect of over 60% in size
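KB-3-1 cells, DMEM (no phenol red) + 10% FBS; compound by pin transfer, 72 h, 37 °C. Readout: CellTiter-Glo luminescence after 10 min. Data normalized, curve-fitted.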
KB-V1 MDR tox = KB-V1 MDR subline cytotoxicity. KB-V1 MDR cells viability, CellTiter-Glo, 72 h. Potency, µM (doses to about 46.1 µM), actives largely listed as cytotoxic. 400,000 compounds, 3.4% hits; further: on the % scale 0 is the no-effect control and ±100 the full control effect; nearly all actives have a fitted effect of over 60% in size
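Compound-treated KB-V1 multidrug-resistant cells, 72 h, 37 degrees C; viability by CellTiter-Glo. Fitted qHTS curves give the values.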
HepG2 viability = HepG2 cytotoxicity, counter-screen for TGF-b inhibitors; HepG2 CAGA-GFP viability, ATP luminescence, 18 h; Potency, µM (doses to about 46.1 µM), without a hit: at the top dose activity change, negative = cytotoxicity, actives largely listed as cytotoxic; 410,000 compounds, 0.76% hits; AID 588856
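CellTiter-Glo luminescence gave cytotoxicity after 18 hours at 37 degrees C. The cells were HepG2 CAGA-GFP in 1% FBS DMEM, stimulated with 500 pg/mL TGF-beta after compound addition. %Activity was normalised to no-cell wells (complete cell-killing) and DMSO (no toxicity), and curves were fitted and classified.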
TGFb SMAD3 inh = TGF-b pathway inhibition; Potency, µM (highest dose often 46.1 µM), without a hit: top-dose activity, negative = inhibition, most hits filed as inhibitors; 410,000 compounds, 1.2% hits; AID 588855; HepG2 CAGA-GFP TGF-b/SMAD3 reporter, GFP fluorescence, 18 h; TGF-beta stimulated, 500 pg/mL final; further: on the % scale 0 is the no-effect control and ±100 the full control effect; nearly all actives have a fitted effect of over 65% in size
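Using HEPG2 CAGA-GFP reporter cells at 1000 cells/well, we pinned test compounds, stimulated with recombinant TGF-beta (500 pg/mL final) and measured total well GFP after 18 h.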
HT1080-NT tox = kills 2HG-producing HT-1080-NT fibrosarcoma cells; HT-1080-NT fibrosarcoma viability, CellTiter-Glo ATP luminescence, 48 h; Potency, µM (highest dose often 46.1 µM), for the others: at the top dose activity, negative = less viability, actives largely listed as cytotoxic; 360,000 compounds, 1.6% hits; AID 686970;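 further: NT is the 2HG producing partner of a matched IDH1 knockdown line; 0% = DMSO-treated cells and -100% = media-only wells without cells; nearly all actives have a fitted effect of over 55% in size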
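HT-1080-NT fibrosarcoma cells (2HG-overproducing), 750 cells/well in RPMI with 5% FBS, dosed after 2 h and incubated 48 h at 37C. CellTiter-Glo luminescence normalized to DMSO and no-cell wells; concentration-response curves fitted and classed.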
HT1080 IDH1KD tx = toxicity to HT-1080 IDH1 knockdown cells (counter line). HT-1080 IDH1 knockdown viability, ATP luminescence, 48 h. Potency, µM (highest dose often 46.1 µM), without a hit: top-dose activity, negative = toxicity, usual class: cytotoxic. 360,000 compounds, 2% hits. AID 686971;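 further: 0% = DMSO wells and -100% = cell-free medium wells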
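After a 2 h attachment period, IDH1KD HT-1080 cells took pin-transferred compound for 48 h at 37 °C; ATP-based luminescence after 10 min room-temperature reagent incubation reported viability.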
Numbers without * were called inactive. Sampled rows, rich in hits. Any-hit rate of the full collection: about 6.6%. The call rests on the fitted dose curve; in most records, active means well fitted curve in the direction sought with a large enough effect; inconclusive means small, poorly fitted or top-dose-only effect, or another doubt; inactive means no such curve, though single readings can be large; an effect the other way counts as inactive or inconclusive. Potency means the concentration at half of the fitted maximal effect.

Screening CCOC(=O)c1c(NC(=O)c2noc3c2CC(C(C)(C)C)CC3)sc2c1CCCC2 (stereo not drawn) returned HepG2 viability 8% and TGFb SMAD3 inh 18%.
Screening CC(=O)Nc1ccc(S(=O)(=O)N(C)c2ccccc2)cc1 returned KB-3-1 tox inconclusive, KB-V1 MDR tox inconclusive, HepG2 viability 0%, TGFb SMAD3 inh -9%, HT1080-NT tox 11% and HT1080 IDH1KD tx -8%.
Screening CCOc1ccc2nc(NC(=O)COC)sc2c1 returned KB-3-1 tox inactive, KB-V1 MDR tox inactive, HepG2 viability -6%, TGFb SMAD3 inh inconclusive, HT1080-NT tox 8% and HT1080 IDH1KD tx 14%.
For COc1ccc(CCNC(=O)CCc2c(C)c3cc4c(C)c(C)oc4cc3oc2=O)cc1 the results were HepG2 viability -25% and TGFb SMAD3 inh -26%.
For COc1ccc(OCCNC(=O)c2cccc(Oc3ccc(C(F)(F)F)cc3[N+](=O)[O-])c2)cc1 the results were KB-3-1 tox inconclusive, KB-V1 MDR tox 2.9µM*, HepG2 viability -32%, TGFb SMAD3 inh inconclusive, HT1080-NT tox -2% and HT1080 IDH1KD tx -25%.
Screening O=S(=O)(Nc1nc(CN2CCOCC2)nc2sc3c(c12)CCCC3)c1cc(F)ccc1F returned KB-3-1 tox inactive, KB-V1 MDR tox 10µM*, HepG2 viability -5%, TGFb SMAD3 inh -7%, HT1080-NT tox -5% and HT1080 IDH1KD tx -1%.
Cc1ccc(C(=O)Nc2ncc([N+](=O)[O-])s2)cc1 was read as KB-3-1 tox inconclusive, KB-V1 MDR tox inactive, HepG2 viability -70%, TGFb SMAD3 inh inconclusive, HT1080-NT tox 18µM* and HT1080 IDH1KD tx 23µM*.
`CCC(C)NC(=O)CSc1nc2cc3c(cc2c(=O)n1CCCCCC(=O)NCc1ccc2c(c1)OCO2)OCO3` (stereo not drawn) gave HepG2 viability 17% and TGFb SMAD3 inh 2%.
Screening Cc1ccc(CNC(=O)CN2C(=O)C3(SCC(=O)N3c3cc(C)cc(C)c3)c3ccccc32)cc1 (stereo not drawn) returned HepG2 viability -2% and TGFb SMAD3 inh -18%.
Screening COc1ccc([C@H]2CC(=O)C=C(c3cccc(Br)c3)C2)cc1 returned KB-3-1 tox inactive, KB-V1 MDR tox inactive, HepG2 viability -7%, TGFb SMAD3 inh inconclusive, HT1080-NT tox -5% and HT1080 IDH1KD tx -1%.
For Cc1occc1C(=O)Nc1ccc2c(c1)OCCO2 the results were KB-3-1 tox inactive, KB-V1 MDR tox 13µM*, HepG2 viability -42%, TGFb SMAD3 inh -27%, HT1080-NT tox -4% and HT1080 IDH1KD tx -11%.
COc1ccc(OC2CCN(S(=O)(=O)c3ccc(OC)c(OC)c3)CC2)cc1 was read as KB-3-1 tox inactive, KB-V1 MDR tox inactive, HepG2 viability 11µM*, TGFb SMAD3 inh -23%, HT1080-NT tox -9% and HT1080 IDH1KD tx -14%.
CCN(CC)CCCNc1nc(-n2nc(C)cc2C)nc2sc3c(c12)CC(C)(C)OC3 was read as KB-3-1 tox inactive, KB-V1 MDR tox inactive, HepG2 viability -35%, TGFb SMAD3 inh -4%, HT1080-NT tox inconclusive and HT1080 IDH1KD tx inconclusive.
`CC(C)N1C/C(=C/c2cccnc2)C(=O)/C(=C/c2cccnc2)C1` gave KB-3-1 tox inconclusive, KB-V1 MDR tox 15µM*, HepG2 viability -28%, TGFb SMAD3 inh 7.1µM*, HT1080-NT tox 6.5µM* and HT1080 IDH1KD tx 5.8µM*.
`CCN(CC)c1ccc2c(c1)OC(N)=C(C#N)C2c1cccnc1` (stereo not drawn) gave KB-3-1 tox 0.041µM*, KB-V1 MDR tox 0.29µM*, HepG2 viability -38%, TGFb SMAD3 inh 19%, HT1080-NT tox inconclusive and HT1080 IDH1KD tx 0.23µM*.
For Cc1ccc(Nc2nc(-c3ccc(O)c(O)c3)cs2)nc1 the results were KB-3-1 tox inconclusive, KB-V1 MDR tox inactive, HepG2 viability -28%, TGFb SMAD3 inh inconclusive, HT1080-NT tox inconclusive and HT1080 IDH1KD tx 23µM*.
`CCOC(=O)C1=C(COc2ccc(C)cc2)NC(=O)NC1c1cc(C)ccc1C` (stereo not drawn) gave KB-3-1 tox inactive, KB-V1 MDR tox inconclusive, HepG2 viability 18%, TGFb SMAD3 inh inconclusive, HT1080-NT tox 12% and HT1080 IDH1KD tx 10%.
Cc1cccc2nc(CSc3nc4ccc([N+](=O)[O-])cc4[nH]3)c(Br)n12 was read as KB-3-1 tox inconclusive, KB-V1 MDR tox 12µM*, HepG2 viability -32%, TGFb SMAD3 inh inconclusive, HT1080-NT tox -11% and HT1080 IDH1KD tx -25%.
For COc1ccc(C2CC(c3ccc(Cl)cc3)Nc3nc(NC(=O)c4ccco4)nn32)cc1 (stereo not drawn) the results were KB-3-1 tox inactive, KB-V1 MDR tox inactive, HepG2 viability 9%, TGFb SMAD3 inh inconclusive, HT1080-NT tox -30% and HT1080 IDH1KD tx inconclusive.
CCOc1cc2[nH]c(=O)n(CCCCC(=O)N3CCN(c4ccccc4OC)CC3)c(=O)c2cc1OCC was read as KB-3-1 tox inactive, KB-V1 MDR tox inactive, HepG2 viability 3% and TGFb SMAD3 inh 5%.
`O=C(NCc1ccco1)C1CC(c2ccc(Cl)c(Cl)c2)=NO1` (stereo not drawn) gave KB-3-1 tox inactive, KB-V1 MDR tox inactive, HepG2 viability 1%, TGFb SMAD3 inh -21%, HT1080-NT tox inconclusive and HT1080 IDH1KD tx -5%.
`COc1cc2ncnc(N(C)Cc3cccs3)c2cc1-c1ccc2c(c1)OCO2` gave KB-3-1 tox inactive and KB-V1 MDR tox inactive.
Screening Cc1nnc(N2CCCC(C(=O)NCc3ccccc3F)C2)c2nn(-c3ccc(Cl)cc3)c(C)c12 (stereo not drawn) returned KB-3-1 tox inactive, KB-V1 MDR tox inactive, HepG2 viability -21% and TGFb SMAD3 inh -5%.
Cc1ccc(C)c(S(=O)(=O)N2CCN(C(=O)c3sccc3C)CC2)c1 was read as KB-3-1 tox inactive, KB-V1 MDR tox 9.2µM*, HepG2 viability 0%, TGFb SMAD3 inh 0%, HT1080-NT tox 7% and HT1080 IDH1KD tx 6%.
Screening CCOC(=O)c1[nH]c(C)c(C(=O)N(C)Cc2ccccc2)c1C returned KB-3-1 tox inactive, KB-V1 MDR tox 16µM*, HepG2 viability -20%, TGFb SMAD3 inh 10%, HT1080-NT tox -4% and HT1080 IDH1KD tx -15%.
For CC1(C)C(C#N)=C(N)OC2=C1C(=O)CCC2 the results were KB-3-1 tox inactive, KB-V1 MDR tox inactive, HepG2 viability 5%, TGFb SMAD3 inh -3%, HT1080-NT tox -3% and HT1080 IDH1KD tx 9%.
`COc1ccc(-c2nc3ccc(C)cn3c2Cc2ccsc2)cc1OC` gave KB-3-1 tox inactive, KB-V1 MDR tox 23µM*, HepG2 viability -26%, TGFb SMAD3 inh inconclusive, HT1080-NT tox inconclusive and HT1080 IDH1KD tx inconclusive.
